These results are taken from PubChem BioAssay (NCATS).

Where “and” joins values, the source holds several entries; their conditions need not be identical. Equal entries are not always repeated. Records with an inconclusive call do not appear. A number with no mark means an inactive call. The call rests on the fitted dose curve; in most records, active means well fitted inhibition curve with a large enough effect in the signal ratio, with a control signal flat (not every such curve was filed as active); inconclusive means small, poorly fitted or top-dose-only effect, or effect the other way, or a change in a side signal; inactive means flat fitted curve, though single readings scatter; the % refers to the signal ratio.
On the % scale 0 is the no-effect control and ±100 the full control effect.

The target in the assay is Thyroid hormone receptor beta (Homo sapiens) (UniProt P10828). As to the kind of experiment: qHTS assay for small molecule antagonists of thyroid hormone receptor beta signaling (AID 588547).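 Further: cells stimulated with 0.4 nM T3 agonist during compound exposure; series mostly up to about 77 µM.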 Conditions: TR-UAS-bla HEK293, beta-lactamase ratio, antagonist mode, 18 h. The source says: NIH Chemical Genomics Center [NCGC] U.S. Environmental Protection Agency [EPA] National Institutes of Environmental Health Sciences [NIEHS] National Toxicology Program [NTP] NCGC Assay Overview Thyroid hormone receptor (TR) belongs to nuclear hormone receptor superfamily. There are two subtypes for TR: TR-alpha and TR-beta. TR-beta plays a major role in regulating plasma cholesterol levels and it mediates the biological activities of thyroid hormone. Screening environmental chemicals on TR-beta signaling will provide important information for the mechanism of compound action.
Sequence of Thyroid hormone receptor beta (Homo sapiens) (P10828 whole entry, looked up): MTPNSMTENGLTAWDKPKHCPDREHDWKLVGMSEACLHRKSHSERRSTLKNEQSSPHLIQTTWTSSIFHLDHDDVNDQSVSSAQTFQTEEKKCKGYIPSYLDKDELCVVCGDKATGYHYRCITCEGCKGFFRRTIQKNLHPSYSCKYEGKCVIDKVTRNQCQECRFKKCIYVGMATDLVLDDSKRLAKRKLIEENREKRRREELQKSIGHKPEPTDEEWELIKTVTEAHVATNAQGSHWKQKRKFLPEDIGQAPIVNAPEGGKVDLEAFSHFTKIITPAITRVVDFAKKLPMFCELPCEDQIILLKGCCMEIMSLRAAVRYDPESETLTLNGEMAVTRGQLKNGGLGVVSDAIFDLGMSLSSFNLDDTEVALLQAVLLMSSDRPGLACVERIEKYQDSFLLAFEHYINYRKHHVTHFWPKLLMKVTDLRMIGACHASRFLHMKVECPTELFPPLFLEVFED
NCGC Assay Protocol Summary Using a beta-lactamase reporter-gene under control of the TR response element, a cell-based assay [GeneBLAzer TR-UAS-bla-GripTite assay developed by Invitrogen] was used to measure TR-beta signaling in antagonist mode. TR-UAS-bla-GripTite HEK 293 cells were used with assay medium containing 2% charcoal/dextran FBS, 0.1 mM NEAA and 1 mM sodium pyruvate. The assay was performed in clear bottom black Greiner 1536-well plates. Library compounds were measured for their ability to inhibit the reporter gene activity. Compounds were screened in a titration series in 1536-well format. The fluorescence intensity (405 nm excitation, 460/530 nm emission) was measured using an EnVision plate reader. […] Concentration-response titration points for each compound were fitted to the Hill equation yielding concentrations of half-maximal inhibition (IC50) and maximal response (efficacy) values. qHTS protocol for TR-beta beta-lactamase assay in antagonist mode [Step] [Parameter] [Value] [Description] 1. Reagent; 5 uL; 2500 cells/well 2. Incubation; 37 C for 4 hrs 3. Compounds; 23 nL; 0.59 nM to 92 uM 4. Controls (DMSO); 23 nL 5. Agonist (Stimulator); 1uL; T3 at 0.4nM (final) concentrations 6. Incubation; 37 C for 18 hrs 7. Detection reagent; 1 uL of CCF4-dye 8. Incubation; RT for 2 hrs 9. Detection; Fluorescence; Envision plate reader
In general terms: In qHTS, concentration-response curves come from the screen itself.
In the case of `O=c1ccc(=O)[nH][nH]1`, the activity change % (negative = inhibition) was -3.55%.
Next, `CN(C)c1ccccc1`: -1.14%; `O=[N+]([O-])c1ccccc1CCl`: 8.81%; `C=COC(C)=O`: 0.373%.
Next, `c1ccc(NNc2ccccc2)cc1`: 8.59%; `Cc1ccc(OP(=O)(Oc2ccc(C)cc2)Oc2ccc(C)cc2)cc1`: -7.32% and 3.64%; `O=C(Cc1ccccc1)OCc1ccccc1`: 0.158%.
Next, `CCCCCOC(=O)c1ccccc1C(=O)OCCCCC`: 15.4% and 2.77%.
Take `CN(C)C(=O)Cl`: the activity change % (negative = inhibition) is -23.4%.
Next, `C[N+](=O)[O-]`: -5.27%; `Nc1cc(Cl)cc(C(=O)O)c1Cl`: -1.41%; `Nc1ccc([N+](=O)[O-])cc1N`: 8.39% and -11.3%.
Next, `O=C(Cl)c1ccccc1F`: -5.22%; `Cc1cccc(C)c1N`: -2.91%; `C=CC(=O)OCC(CC)CCCC` (stereo not given): -10.5% and 4.22%.
Take `CCCCCCCCCCCCCl`: the activity change % (negative = inhibition) was -6.1%.
Next, `Oc1cccc(Cl)c1`: 0.91%.
Next, `CC(C)(COCC1CO1)COCC1CO1` (stereo not given): -13.4%; `CN1CSC(=S)N(C)C1`: 21.7% and -19%; `Oc1c(Cl)cccc1Cl`: -18.9%.
For `COc1cc(-c2ccc(N)c(OC)c2)ccc1N`, the activity change % (negative = inhibition) is 4.52% and 5.28% and -5.71%.
The same measure for `C=CCOCC1CO1` (stereo not given): 1.27%.
For the compound `O=[N+]([O-])c1c(Cl)c(Cl)c(Cl)c(Cl)c1Cl`, the activity change % (negative = inhibition) is 14.8%.
The same measure for `O=[N+]([O-])c1cc(Cl)c(Cl)cc1Cl`: 5.06%.
As to `C=CC(=O)OCC(C)C`, the activity change % (negative = inhibition) was -1.18%.
Next, `CN(C)C(=O)Nc1cccc(C(F)(F)F)c1`: -7.4% and -5.84%.
Turning to `CN(C)c1ccc(N(C)C)cc1`, the activity change % (negative = inhibition) is -0.335%.
The same measure for `C=C(C)CCl`: -0.864%; for `Oc1cc(Cl)cc(Cl)c1`: 11.4%; for `ClC(Br)Br`: 16%.
`NC1CCC(CC2CCC(N)CC2)CC1` (stereo not given): the activity change % (negative = inhibition) was 7.19%.
Next, `CCC#N`: -12.3%; `C(CCOCC1CO1)COCC1CO1` (stereo not given): 16.3%.
The same measure for `Cc1ccc2c(C)cccc2c1`: 8.64%; for `Cc1cc(N=Nc2ccccc2C)ccc1N`: -2.95% and 5.44%; for `CCN(CC)CCO`: -7.98%.
`ClC(Cl)(Cl)C(Cl)(Cl)Cl`: the activity change % (negative = inhibition) is 3.45%.
The same measure for `O=C(O)C(Cl)(Cl)Br`: -3.52%.
For the compound `C=CCBr`, the activity change % (negative = inhibition) is -19.2%.
The same measure for `CN(C)N=O`: 11.5%.
